Test results: PubChem BioAssay AID2796 (The Scripps Research Institute Molecular Screening Center, 2010)
Hit rate of the full screen: of about 320,000 compounds, about 8,000 (2.5%) were called active. The list comes from a sample in which actives are over-represented; it also holds similar structures and randomly drawn compounds. Unmarked numbers belong to inactive results. Cut-off read from the data, not from the text of the source: active = activation above about 47%; inactive = the rest.

target: Aryl hydrocarbon receptor (Homo sapiens) (UniProt P35869); assay: AHR activators, primary screen, cell-based, luminescence, luciferase reporter, human (AID 2796); settings: AHR-responsive luciferase reporter cells, at 5 µM, stronger effect = higher value;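 note: 0% = vehicle wells and 100% = reference agonist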
Sequence (P35869 whole entry, looked up): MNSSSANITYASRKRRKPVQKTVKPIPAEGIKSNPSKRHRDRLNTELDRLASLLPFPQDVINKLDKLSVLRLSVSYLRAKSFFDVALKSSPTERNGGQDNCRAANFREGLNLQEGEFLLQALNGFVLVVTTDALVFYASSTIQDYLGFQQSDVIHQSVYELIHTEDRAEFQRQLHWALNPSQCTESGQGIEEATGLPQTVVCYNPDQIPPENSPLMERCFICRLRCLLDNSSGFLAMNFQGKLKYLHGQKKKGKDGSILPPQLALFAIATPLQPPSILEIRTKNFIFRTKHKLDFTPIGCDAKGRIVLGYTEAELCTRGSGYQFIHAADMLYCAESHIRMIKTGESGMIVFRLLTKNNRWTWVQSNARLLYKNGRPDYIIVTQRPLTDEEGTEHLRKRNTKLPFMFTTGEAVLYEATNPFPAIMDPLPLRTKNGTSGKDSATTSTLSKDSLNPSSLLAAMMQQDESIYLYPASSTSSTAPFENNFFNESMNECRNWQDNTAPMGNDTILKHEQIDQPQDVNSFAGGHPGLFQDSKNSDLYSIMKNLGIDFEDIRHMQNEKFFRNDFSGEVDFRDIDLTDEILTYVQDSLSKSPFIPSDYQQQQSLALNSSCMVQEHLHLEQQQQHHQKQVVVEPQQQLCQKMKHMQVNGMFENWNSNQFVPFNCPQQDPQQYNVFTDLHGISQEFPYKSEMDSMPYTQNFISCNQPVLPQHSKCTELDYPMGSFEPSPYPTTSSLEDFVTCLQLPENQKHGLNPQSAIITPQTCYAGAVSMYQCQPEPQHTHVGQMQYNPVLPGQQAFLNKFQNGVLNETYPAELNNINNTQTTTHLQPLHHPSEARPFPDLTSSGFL

Structure (SMILES)	activation
OCCNc1nc(Nc2ccc(Cl)c(Cl)c2)nc2ccccc12	124% (active)
Nc1[nH][nH]c(=O)c1N=Nc1ccc2c(c1)OCO2	96.5% (active)
S=c1[nH]nc(-c2ccncc2)n1/N=C/c1ccccc1Cl	4.63%
Cc1ccc(C(=O)NCC(=O)OCc2nnc(-c3ccccc3)o2)cc1	1.68%
Cc1ccc(NC(=O)NNC(=O)c2sccc2-n2cccc2)cc1	85.8% (active)
Cc1ccnc(-n2sc3ccccc3c2=O)n1	98.3% (active)
Cn1c2ccccc2n2c(=O)c(=O)n(CC(=O)c3ccc(F)cc3)nc12	0.34%
CCOC(=O)C1CCN(CC(=O)Nc2ccc(OC)c(S(=O)(=O)N3CCCCC3)c2)CC1	-1.58%
CCSc1ccccc1C(=O)NCc1ccc(OC)cc1	-0.68%
COc1ccc(CCNC(=O)CCNS(=O)(=O)c2cc(Br)cnc2N)cc1OC	-0.76%
Cc1cccc(/C=N/NC(=O)CNc2cccc3ccccc23)n1	46%
Cc1cccc2nc(CSc3nc4[nH]ncc4c(=O)n3-c3cccc(Cl)c3)cc(=O)n12	2.86%
Cc1cc(NC(=O)CCC(=O)N(CC(=O)NCC2CCCO2)c2ccccc2)no1 (centres undefined)	-0.82%
COc1ccc(-c2csc(NC(=O)COC(=O)Cc3ccc(Cl)cc3Cl)n2)cc1	34.2%
CCOC(=O)[C@H]1[C@H]2COc3ccccc3[C@@H]2N2C(=O)CN(Cc3ccccc3)C(=O)[C@@]12C	0.71%
CC(=O)O[C@H]1CC[C@@]2(C)[C@@H](CC[C@@H]3[C@@H]2CC[C@]2(C)[C@@H](C(C)(C)O)C[C@@H]32)C1	1.86%
Cc1cc(C)nc(Nc2ncn[nH]2)n1	2.66%
Cc1ccc(-c2nc(C#N)c(NCCCn3ccnc3)o2)cc1	124% (active)
O=C(Nc1cccc(S(=O)(=O)N2CCCCC2)c1)c1ccc2c(c1)OCO2	56% (active)
Cc1cc(C)c(NC(=O)CN2CCOCCOCCOCCOCC2)c(C)c1	0.35%

Structure (SMILES)	activation
CCCCn1nc(C(=O)Nc2ccc(S(=O)(=O)Nc3ncccn3)cc2)c2ccccc2c1=O	2.56%
Cc1noc(C)c1CSCC(=O)Nc1ccc(Br)cc1Cl	-1.92%
CS(=O)(=O)c1ccc2nc(NC(=O)c3ccc(Cl)nc3)sc2c1	-5.2%
Cc1nc2c(c(C)nn2-c2ccccc2)c(C)c1C	45.6%
Fc1ccc2cnc(-c3ccccc3)cc2c1	31.9%
Brc1ccc(-c2csc(N/N=C/c3ccc4c(c3)OCO4)n2)cc1	58% (active)
COc1ccc2nc3n(c(=O)c2c1)-c1ccc(Cl)cc1C(=O)NC3Cc1ccccc1 (centres undefined)	1.56%
CCCNC(=O)c1ccc(N2CCC3(CC2)CC(c2cccc(Br)c2)=NO3)c(NC(=O)c2ccco2)c1	-6.12%
Cc1cc2nc3n(c2cc1C)CC1CC(C(=O)NCCC(C)C)N(C)C31 (centres undefined)	2.06%
O=c1c2ccccc2c(-c2ccccc2)nn1-c1ccccn1	0.2%
CCOC(=O)C1(CCOc2ccccc2)CCN(Cc2cc(OC)cc(OC)c2)CC1	7.35%
CC(=O)Nc1nc2ccccc2n1Cc1ccc(C)cc1	1.47%
CCOc1cc(/C=C(\C#N)c2nc(-c3cccs3)c(NC(C)=O)s2)ccc1O	8.05%
CC1CCN(C(=O)C2CCN(S(=O)(=O)N3CCC4(CC3)OCCO4)CC2)CC1	0.37%
O=C(c1ccc(=O)oc1)N1CCC(C(O)(c2ccccc2)c2ccccc2)CC1	0.25%
Cn1c(/C(C#N)=C2/CCCCCN2)nc2ccccc21	67.6% (active)
CCc1ccc(-c2cc(C(=O)NN3CCN(C)CC3)c3ccccc3n2)cc1	30.5%
COC(=O)c1ccc([C@@H](O)[C@H](C)C(=O)CC(=O)OC(C)(C)C)cc1	1.52%
O=C(CCC(=O)NNc1nc2ccccc2c2nc(-c3ccccc3)nn12)NCCCN1CCCC1=O	55.5% (active)
c1ccc2c(CNn3cnnc3)cccc2c1	0.98%

Structure (SMILES)	activation
O=C(c1ccc2c(c1)OCO2)N1CCOCC1	0.36%
COc1cc2ccccc2cc1C(=O)Nc1ccc(N2CCOCC2)cc1	95.9% (active)
c1ccc(C2=Nc3cccc4cccc(c34)N2)cc1	19.3%
CSc1ccccc1NC(=O)c1cc(Cl)sc1Cl	0.71%
O=C(Nc1nnc(C2CC2)s1)c1ccccn1	-1.71%
O=C(OCC(=O)N1CCN(c2ccccc2)CC1)c1ccc([N+](=O)[O-])s1	0.3%
Cc1nn(-c2ccccc2)c(C)c1/C=N/NC(=O)CSc1nc2ccccc2c(=O)n1-c1ccccc1	1.64%
O=C(CN1C(=O)NC2(CCCCCC2)C1=O)Nc1ccc([N+](=O)[O-])cc1	-2.64%
Cc1noc(C)c1/C=N/Nc1ccc2ccccc2n1	83.3% (active)
Nc1nc(C23CC4CC(CC(C4)C2)C3)cs1	-0.51%
CCOc1ccc(NC(=O)[C@H](C)NC(=O)C2CC(=O)N(c3ccc(OC)cc3)C2)cc1 (some centres undefined)	1.62%
O=C(C[C@@H]1C/C=C\CCC(=O)OC[C@@H]2CCCN2C1=O)NCCO	2.28%
Cn1c(C(=O)NCCCN2CCN(c3cccc(Cl)c3)CC2)cc2c(=O)n(C)c3ccccc3c21	7.28%
O=C(Nc1ccccc1Cl)c1ccccc1S(=O)(=O)c1ccccc1[N+](=O)[O-]	2.48%
O=C(Cn1nc(CNc2ccc(Cl)cc2)[n+]2c1CCCCC2)c1ccc(Cl)cc1	28.6%
Cc1ccc(C)c(N2CCN(C(=O)Cn3ncn4cccc4c3=O)CC2)c1	49.4% (active)
COc1ccc2nc(Nc3nc4cc5c(cc4s3)OCCO5)sc2c1	53.1% (active)
COc1ccccc1-c1nnc(SCC(=O)N2CC(C)CC(C)C2)o1 (centres undefined)	29%
O=C(COC(=O)C1CCCO1)Nc1nc(-c2ccc(F)cc2)cs1 (centres undefined)	-1.85%
